62 compounds from ChEMBL document CHEMBL3988442, “University of Dundee, Small-Polar-MMV Screening Library” (2021) can be followed below.

Hit rate of the full screen: of about 85,000 compounds, about 440 (0.52%) showed an effect of 50% or more. Many of the other results were omitted from the sample, so strong results are more common in it than they were.

The assay is described as follows: In vitro enzyme assay to detect hydrolysis of chlorophenol red-beta-D-[…] directly proportional to the number of Toxoplasma stably expressing beta-galactosidase. In kind it is functional, organism-based, Toxoplasma gondii. Also on record: scale not given: in the data most compounds retested in dose-response had high values.

For the compound `Cc1ccc2c(c1)C(=O)CCCS2(=O)=O`, the “Percent Effect” value (50 µM) is -6.954%. Regarding `CC(=O)Nc1ncc(S(=O)(=O)Nc2ccc(F)cc2F)s1`, the “Percent Effect” value (10 µM) is -1.674%. For `Cc1cc(C)c(C(=O)NC2CCCc3nc(N(C)C)ncc32)cc1C` (configuration not stated), the “Percent Effect” value (10 µM) was found to be 19.3%. Consider `CN1C(=O)c2cccn2CC1CNC(=O)c1ccco1` (configuration not stated), for which the “Percent Effect” value (50 µM) is listed as 46.69%. For the compound `CCOC(=O)C1(C(C)C)CCN(C(=O)c2cn[nH]c2)C1` (configuration not stated), for the setting “50 µM”, the “Percent Effect” value stood at -4.733%. For `CCn1cc(S(=O)(=O)NCC2CCN(C3CC3)C2)cn1` (configuration not stated), the “Percent Effect” value (50 µM) is 3.955%. `CCN1CC2(CC1=O)CN(Cc1ccncc1)CCN(C(=O)C(C)C)C2.O=C(O)C(F)(F)F.O=C(O)C(F)(F)F` (configuration not stated): the “Percent Effect” value (10 µM) worked out at 78.24%. Still for that read-out and setting: the result for `Cc1nc(-c2ccc(F)cc2)cc(C2CCNCC2)n1` reads 1.268%.

In the case of `NC(=O)c1ccccc1COC(=O)c1ccsc1`, the “Percent Effect” value (50 µM) is given as 4.513%. Consider `CCSc1cc(CN)ccn1`, for which the “Percent Effect” value (50 µM) is on record as -10.09%. Turning to `NCc1ccc(C(=O)N2CCN(C3CC3)C(=O)C2)cc1`, the “Percent Effect” value (50 µM) was found to be 8.158%.

`CCCc1nc(NCCCn2ccnc2)c2c(n1)c(C)nn2CC`: the “Percent Effect” value (10 µM) stood at 67.95%. Still for that read-out and setting: the result for `COc1cccc(-c2noc(C3CCN(Cc4ccccc4C)C3)n2)c1.Cl` (configuration not stated) reads 42.09%. As to `Cn1c(C(C)(C)N)nc2ccccc21`, the “Percent Effect” value (50 µM) is 4.322%. Same read-out and setting: to `N[C@@H]1CCCc2c(F)cc(F)cc21` belongs 13.09%.

Regarding `Cc1cc(C(=O)N(C)Cc2ccncc2C)[nH]n1`, the “Percent Effect” value (50 µM) was -2.921%. The same measure, in the same setting: to `CCOC(=O)N1CCN(C(=O)c2ccco2)CC1` belongs 9.256%. Take `COC[C@@H]1CCC[C@@]12CN(Cc1ccc(C)s1)CCO2.O=C(O)C(F)(F)F`: the “Percent Effect” value (10 µM) stood at 74.98%.

As for `CCc1ncc(C(=O)N2CCOCC2CC(=O)c2ccccc2)s1` (configuration not stated), under “10 µM”, the “Percent Effect” value worked out at 3.663%. Take `O=C(c1ccc(O)nc1)N1CCCCCCC1`: the “Percent Effect” value (50 µM) was -10.69%. As to `CC1COCCN1CCNS(C)(=O)=O` (configuration not stated), under “50 µM”, the “Percent Effect” value is listed as -4.94%. Still for that read-out and setting: to `CCCC(=O)NCCCNC(=O)c1ccc(C)nc1` belongs -3.506%. As to `c1cc(-c2nnc3sc(CCN4CCCC4)nn23)ccn1`, the “Percent Effect” value (10 µM) was -1.928%. On to `O=C(c1cnccn1)N1CCC(CN2CCOCC2)CC1`, for which the “Percent Effect” value (10 µM) came to 17.94%.

As to `NCC(=O)N1CCCC(CCc2ccc(F)c(F)c2)C1` (configuration not stated), the “Percent Effect” value (50 µM) is reported as 39.41%.

For `CN(Cc1ccc2c(c1)OCCO2)Cc1nnnn1-c1ccccc1`, the “Percent Effect” value (10 µM) stood at -19.55%. In the case of `Cc1ccc(CN(CCCn2ccnc2)Cc2c[nH]nc2C(C)(C)C)s1.O=C(O)CC(O)(CC(=O)O)C(=O)O`, the “Percent Effect” value (10 µM) is given as -5.969%. On the same count and under the same terms, the result for `Cc1ccc(CN2Cc3nnn(C)c3C(COCc3ccccn3)C2)s1.O=C(O)C(F)(F)F.O=C(O)C(F)(F)F` (configuration not stated) reads 13.37%. The same measure, in the same setting: the result for `CC(C)(C)OC(=O)NCCC(=O)NCC(O)c1cccc(F)c1` (configuration not stated) reads -9.599%; that for `Oc1cc(C2CCCCN2Cc2cccs2)nc(-c2ccccn2)n1` (configuration not stated), 91.06%; that for `Cc1occc1-c1nc(-c2cccc(CN3CCOCC3)c2)no1`, 55.09%. Regarding `CC(Nc1cccc2c1OCCO2)C(=O)Nc1ccc(Cl)cc1` (configuration not stated), the “Percent Effect” value (10 µM) is listed as 6.519%.

As for `NCc1ccc(N)nc1`, the “Percent Effect” value (50 µM) is -3.539%.

For `CC(C)c1cc(=O)[nH]c(-n2nc(C3CC3)cc2N)n1`, the “Percent Effect” value (10 µM) turned out to be 94.68%. Take `CC[C@H](N)C(=O)N(C)Cc1cccc(OC(F)(F)F)c1`: the “Percent Effect” value (50 µM) is on record as 4.147%. Still for that read-out and setting: the result for `COCCCNc1ccc(Br)cn1` reads 6.813%. `Cc1n[nH]cc1CNCCNc1ncc(Cl)cc1Cl`: the “Percent Effect” value (50 µM) worked out at 5.335%. The same measure, in the same setting: the result for `O=C([C@@H]1CCCN1)N1CCCC1c1cccnc1` (some centres not stated) reads -9.249%. The same measure, in the same setting: to `Cc1n[nH]c(SCCNC(=O)CC2C=CS(=O)(=O)C2)n1` (configuration not stated) belongs 9.381%. For the compound `CNC(=O)NC(=O)CCN1CCCCC1`, where the note is “50 µM”, the “Percent Effect” value is on record as -8.963%. `Cc1ccc(C(CCNCCN(C)C)C2CCOC(C)(C)C2)cc1.O=C(O)C(=O)O` (configuration not stated): for the setting “10 µM”, the “Percent Effect” value amounted to 5.223%. Consider `CCC1=NC(SCC(=O)c2ccc(Cl)cc2)c2cc(CC)sc2N1` (configuration not stated), for which the “Percent Effect” value (10 µM) stood at 23.77%. In the case of `COc1c(C)cnc(CN(C)C)c1C`, the “Percent Effect” value (50 µM) was found to be 0.7571%. For `O=C(COc1ccc2c(c1)CCC2)NCc1ccco1`, the “Percent Effect” value (10 µM) turned out to be 52.59%. Consider `CC(C)NC(=O)Nc1nc2c(s1)CN(C(=O)NCc1cccs1)CC2`, for which, where the note is “10 µM”, the “Percent Effect” value is on record as 56.34%.

`Cc1cccnc1[C@]1(O)CC[C@H]2CN(Cc3cccc(Cl)c3Cl)C[C@H]21.O=C(O)CC(O)(CC(=O)O)C(=O)O`: where the note is “10 µM”, the “Percent Effect” value was 10.13%. Regarding `CCCc1nc(NCC(=O)N2CCOCC2)c2c(n1)c(C)nn2CC`, for the setting “10 µM”, the “Percent Effect” value is recorded as 3.704%. The same measure, in the same setting: the result for `Oc1cc(C2CCCN(Cc3cccs3)C2)nc(-c2ccccn2)n1` (configuration not stated) reads 33.79%. Regarding `COC(=O)c1ccc2c(c1)N(C)C(=O)CO2`, the “Percent Effect” value (50 µM) was -4.49%.

Take `NC(=O)C[C@@H](N)c1ccccc1Cl`: the “Percent Effect” value (50 µM) is on record as 50.18%. The same measure, in the same setting: to `NC1CCCN(Cc2ccccc2)C1=O` (configuration not stated) belongs 3.99%. With `CN(CC(C)(CO)CO)C(=O)Nc1cc(F)cc(F)c1`, the “Percent Effect” value (10 µM) is given as 14.95%. In the case of `COCc1nn(Cc2ccc(Cl)s2)c(=O)o1`, the “Percent Effect” value (10 µM) amounted to 11.6%. Still for that read-out and setting: the result for `CN(C)CCCNCC1CCOC(C)(C)C1` (configuration not stated) reads 15.27%; that for `Cc1ccc(O)c(CN(CCCn2ccnc2)Cc2ccc(C)s2)c1.O=C(O)CC(O)(CC(=O)O)C(=O)O`, 4.169%; that for `O=C(c1ccc(-c2ccc(O)nc2)s1)N1CCCCCC1`, 59.06%. For the compound `NCC(c1ccc(Cl)cc1)N1CCc2sccc2C1` (configuration not stated), the “Percent Effect” value (10 µM) is listed as 32.54%. Still for that read-out and setting: to `CC(=O)NCCCNCc1ccc(Cl)c2cccnc12` belongs -6.901%; to `CCN1C[C@H]2CCN(C(C)=O)CC[C@H]2S1(=O)=O`, -1.674%. For the compound `COc1ccnc(N2CCC(F)(CO)C2)n1` (configuration not stated), the “Percent Effect” value (50 µM) amounted to 3.064%. On to `CCC(=O)NC1CCCN(Cc2noc(C)n2)C1` (configuration not stated), for which, for the setting “50 µM”, the “Percent Effect” value amounted to 11.52%.

For `CCn1cc(CN(C)S(=O)(=O)c2ccccc2)cn1`, the “Percent Effect” value (10 µM) stood at 61.21%.
